In US20220289795, “EFFICIENT METHOD FOR PREPARING PPR PROTEIN AND USE OF THE SAME” (EditForce, Inc., published 2022):

Target: T1, NL_v2_PPR14 (Artificial Sequence)
T1 chain: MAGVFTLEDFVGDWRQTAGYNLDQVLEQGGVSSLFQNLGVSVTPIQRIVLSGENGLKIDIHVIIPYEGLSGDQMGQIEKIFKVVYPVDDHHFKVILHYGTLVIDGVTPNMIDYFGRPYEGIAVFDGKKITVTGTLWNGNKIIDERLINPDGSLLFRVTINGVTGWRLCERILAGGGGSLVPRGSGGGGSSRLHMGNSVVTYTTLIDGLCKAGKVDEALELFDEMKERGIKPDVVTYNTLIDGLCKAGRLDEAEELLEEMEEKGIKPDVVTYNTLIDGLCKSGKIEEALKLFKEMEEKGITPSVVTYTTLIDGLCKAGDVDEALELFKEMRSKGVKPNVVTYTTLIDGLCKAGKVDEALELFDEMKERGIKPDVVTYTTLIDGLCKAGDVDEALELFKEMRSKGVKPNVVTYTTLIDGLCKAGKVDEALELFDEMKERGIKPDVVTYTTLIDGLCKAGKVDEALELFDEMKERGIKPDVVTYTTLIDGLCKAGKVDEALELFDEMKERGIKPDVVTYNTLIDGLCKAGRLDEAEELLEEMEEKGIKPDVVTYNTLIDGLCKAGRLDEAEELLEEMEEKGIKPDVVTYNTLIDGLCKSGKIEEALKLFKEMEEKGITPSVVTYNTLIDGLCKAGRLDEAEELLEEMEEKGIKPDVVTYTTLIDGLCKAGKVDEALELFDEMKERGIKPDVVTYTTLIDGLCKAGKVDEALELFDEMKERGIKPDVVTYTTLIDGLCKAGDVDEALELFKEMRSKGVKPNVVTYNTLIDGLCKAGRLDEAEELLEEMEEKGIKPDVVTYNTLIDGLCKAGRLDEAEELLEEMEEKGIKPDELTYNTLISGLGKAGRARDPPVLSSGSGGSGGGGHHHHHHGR
Assay: RPB-ELISA
Settings: tags: N-terminal luciferase, C-terminal 6xHis; label: 5'-biotin; ssRNA
Description: RNA probes consisting of a designed 30-base sequence containing 18 bases of the target sequence and modified by biotinylation at the 5′ end (RNA_1, RNA_2, RNA_3, RNA_4, and RNA_5, SEQ ID NOS: 61 to 65) were synthesized (Grainer). To a streptavidin-coated plate (Thermo fisher), the 5′-end biotinylated RNA probes were added, reaction was allowed at room temperature for 30 minutes, and the plate was washed with a lysis buffer (20 mM Tris-HCl, pH 7.6, 150 mM NaCl, 5 mM MgCl₂, 0.5% NP-40, 1 mM DTT, 0.1% BSA). For background measurement, wells to which RNA was not added, but 100 μL of the lysis buffer, 1 μL of 100 mM DTT, and 1 μL of 40 unit/4 RNase inhibitor (Takara, 2313A) were added were also prepared. Then, 200 μL of a blocking buffer (20 mM Tris-HCl, pH 7.6, 150 mM NaCl, 5 mM MgCl₂, 0.5% NP-40, 1 mM DTT, 1% BSA) was added, and the plate surface was blocked at room temperature for 30 minutes. Then, 100 μL of E. coli lysate containing luciferase-fused PPR protein having a luminescence level of 1.5×10⁸ LU/μL was added to each well, and the binding reaction was allowed at room temperature for 30 minutes. The well was washed 5 times with 200 μL of a washing buffer (20 mM Tris-HCl, pH 7.6, 150 mM NaCl, 5 mM MgCl₂, 0.5% NP-40, 1 mM DTT). […] The background (luminescence signal value obtained with adding the PPR protein and without adding RNA) was subtracted from the luminescences of the samples to which a solution containing each RNA and PPR protein was added, and the obtained values were used as the binding powers between the PPR protein and RNA.
By using the v2 motif, PPR proteins for 23 kinds of target sequences (T_1 to T_3, and T_5 to T_24, SEQ ID NOS: […]) were prepared (NL_v2_PPR1 to 3, and NL_v2_PPR5 to 24, SEQ ID NOS: 56 to 58 and 70 to 88), and RPB-ELISA was used to analyze bindings of all the combinations. The experimental method was the same as that used in Example 3.

Question: For GGUUAGAGAUACAGUGUG, which binding signal is on record?
Answer: 22 log2 luminescence
